This passage reports Potency results from PubChem BioAssay (Tox21).

Assay [1] addresses Peroxisome proliferator-activated receptor delta (Homo sapiens) (UniProt Q03181). Kind of assay: qHTS assay to identify small molecule agonists of the peroxisome proliferator-activated receptor delta (PPARd) signaling pathway (AID 743212; calls by dose curve). Summed up:
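GeneBLAzer PPARd UAS-bla HEK293H cells (beta-lactamase reporter under UAS control), plated and rested 5 h at 37 C, then exposed to compounds in DMSO at 37 C; LiveBLAzer B/G FRET substrate added, 2 h room temperature, fluorescence read.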
A general note: Quantitative high-throughput screening tests each substance at several concentrations.

The nature of assay [2]: qHTS assay to identify small molecule antagonists of the peroxisome proliferator-activated receptor delta (PPARd) signaling pathway - cell viability counter screen (AID 743213). Also: nearly all actives have a fitted effect of over 50% in size. Also: potency is read from the fitted curve at half-maximal effect. Summed up:
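Cytotoxicity counter screen: CellTiter-Glo luminescence read 30 min after addition, in the same wells as the reporter assay. There, PPARd UAS-bla HEK293H cells (3000/well) were treated 17 h at 37 C with compound and 300 nM L165041.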

Assay [3] addresses Peroxisome proliferator-activated receptor delta (Homo sapiens) (UniProt Q03181). Kind of assay: qHTS assay to identify small molecule antagonists of the peroxisome proliferator-activated receptor delta (PPARd) signaling pathway (AID 743215; active = well fitted inhibition curve with a large enough effect in the signal ratio in the repeat runs, not every such curve was filed as active; the % refers to the signal ratio;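 also: cells stimulated with agonist L165041 at 300 nM final during compound exposure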; also: potency is read from the fitted curve at half-maximal effect). An outline of the steps: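 HEK293H UAS-bla, PPARd; agonist L165041 300 nM final with cpd in DMSO; 37 C 17 h; FRET substrate, RT 2 h; fluorescence intensity.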

In assay [4] the target is Bile acid receptor (Homo sapiens) (UniProt Q96RI1). Kind of assay: qHTS assay to identify small molecule antagonists of the farnesoid-X-receptor (FXR) signaling pathway (AID 743217; active = well fitted inhibition curve with a large enough effect in the signal ratio in the repeat runs, not every such curve was filed as active; the % refers to the signal ratio). An outline of the steps: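 GeneBLAzer FXR-UAS-bla HEK 293T, CDCA-stimulated (50 uM final). Compound treatment 16 h, 37 °C. Detection: beta-lactamase cleavage of B/G FRET substrate, fluorescence.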
Bile acid receptor (Homo sapiens), sequence (Q96RI1 whole entry, looked up): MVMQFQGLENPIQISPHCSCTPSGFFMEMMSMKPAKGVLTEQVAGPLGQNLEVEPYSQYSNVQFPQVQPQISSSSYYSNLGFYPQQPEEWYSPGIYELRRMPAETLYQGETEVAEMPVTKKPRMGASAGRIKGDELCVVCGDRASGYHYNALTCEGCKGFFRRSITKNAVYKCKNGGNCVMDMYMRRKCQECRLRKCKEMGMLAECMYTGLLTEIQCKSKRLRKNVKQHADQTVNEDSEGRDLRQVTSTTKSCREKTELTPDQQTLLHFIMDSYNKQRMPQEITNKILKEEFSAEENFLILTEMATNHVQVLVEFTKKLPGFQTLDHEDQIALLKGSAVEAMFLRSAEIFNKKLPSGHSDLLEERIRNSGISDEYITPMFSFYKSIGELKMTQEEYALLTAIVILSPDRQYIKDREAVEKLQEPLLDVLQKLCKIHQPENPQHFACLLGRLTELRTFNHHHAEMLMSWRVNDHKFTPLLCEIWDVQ

Assay [5] in a line: qHTS assay to identify small molecule agonists of the farnesoid-X-receptor (FXR) signaling pathway - cell viability counter screen (AID 743218). Also: nearly all actives have a fitted effect of over 45% in size. Summed up:
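Parallel cytotoxicity test: compound-treated (16 h, 37 C) HEK 293T FXR-bla reporter cells were lysed with CellTiter-Glo and luminescence recorded.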

In assay [6] the target is Bile acid receptor (Homo sapiens) (UniProt Q96RI1). Kind of assay: qHTS assay to identify small molecule agonists of the farnesoid-X-receptor (FXR) signaling pathway (AID 743220; active = well fitted activation curve with a large enough effect in the signal ratio in the repeat runs, not every such curve was filed as active; the % refers to the signal ratio). Summed up: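 Beta-lactamase reporter under UAS control in GeneBLAzer FXR HEK 293T cells (5000/well) measured with LiveBLAzer FRET substrate after 2 h at room temperature. Compound exposure lasted 16 h at 37C.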

The nature of assay [7]: qHTS assay to identify small molecule antagonists of the farnesoid-X-receptor (FXR) signaling pathway - cell viability counter screen (AID 743221; active = well fitted cell-killing curve with a large enough effect in the repeat runs, not every such curve was filed as active; also: nearly all actives have a fitted effect of over 50% in size). An outline of the steps:
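GeneBLAzer FXR-UAS-bla HEK 293T cells, compound plus chenodeoxycholic acid (50 uM final), 16 h at 37 C. CellTiter-Glo added to the same wells after the beta-lactamase read; luminescence read after 30 min at room temperature as viability.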

Assay [8] deals with Vitamin D3 receptor (Homo sapiens) (UniProt P11473). Kind of assay: qHTS assay to identify small molecule antagonists of the vitamin D receptor (VDR) signaling pathway (AID 743223; active = well fitted inhibition curve with a large enough effect in the signal ratio in the repeat runs, not every such curve was filed as active; the % refers to the signal ratio). Summed up:
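VDR-bla cells were treated with compound plus 3 nM final 1alpha,25-dihydroxyvitamin D3 for 16 h at 37C. Beta-lactamase reporter read by B/G FRET substrate fluorescence after 2 h at room temperature. qHTS format.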

Assay [9] is described as follows: qHTS assay to identify small molecule agonists of the vitamin D receptor (VDR) signaling pathway - cell viability counter screen (AID 743224). Also: nearly all actives have a fitted effect of over 50% in size. Also: potency is read from the fitted curve at half-maximal effect. Summed up:
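Plated VDR-bla cells (4 h, 37C) received compound, incubated 16 h, then LiveBLAzer substrate 2 h RT; CellTiter-Glo added afterwards, luminescence read at 30 min.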

Assay [10] addresses Vitamin D3 receptor (Homo sapiens) (UniProt P11473). Kind of assay: qHTS assay to identify small molecule agonists of the vitamin D receptor (VDR) signaling pathway (AID 743222; calls by dose curve). An outline of the steps:
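In VDR-bla cells, compound-induced beta-lactamase expression is quantified by FRET substrate fluorescence. Treatment lasts 16 h at 37C; substrate develops 2 h at room temperature.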

“And” between values parts separate entries of the source, which are not always exact repeats. Identical values can stand only once. Inconclusive results are not listed. More than one record can exist for a structure, and the calls need not agree. The source made the active and inactive calls. Unless noted, calls follow the shape of the dose curve; as a rule, active = well fitted curve in the direction sought with a large enough effect in the repeat runs; inconclusive = weak or mixed curves; inactive = no such curve, though single readings can be large; an effect the other way counts as inactive or inconclusive.

Peroxisome proliferator-activated receptor delta (Homo sapiens), sequence (Q03181 whole entry, looked up): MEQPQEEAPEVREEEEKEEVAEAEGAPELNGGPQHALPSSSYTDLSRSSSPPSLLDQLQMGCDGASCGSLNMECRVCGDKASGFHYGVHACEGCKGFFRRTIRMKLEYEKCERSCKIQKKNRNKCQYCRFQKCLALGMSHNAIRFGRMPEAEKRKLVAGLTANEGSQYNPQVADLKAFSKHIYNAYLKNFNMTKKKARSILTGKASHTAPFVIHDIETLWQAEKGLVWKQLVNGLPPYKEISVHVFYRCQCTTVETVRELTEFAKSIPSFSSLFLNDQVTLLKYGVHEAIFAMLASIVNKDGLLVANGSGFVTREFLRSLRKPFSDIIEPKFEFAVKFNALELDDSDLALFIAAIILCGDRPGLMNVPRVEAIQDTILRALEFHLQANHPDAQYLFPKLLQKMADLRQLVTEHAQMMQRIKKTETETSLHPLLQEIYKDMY
Vitamin D3 receptor (Homo sapiens), sequence (P11473 whole entry, looked up): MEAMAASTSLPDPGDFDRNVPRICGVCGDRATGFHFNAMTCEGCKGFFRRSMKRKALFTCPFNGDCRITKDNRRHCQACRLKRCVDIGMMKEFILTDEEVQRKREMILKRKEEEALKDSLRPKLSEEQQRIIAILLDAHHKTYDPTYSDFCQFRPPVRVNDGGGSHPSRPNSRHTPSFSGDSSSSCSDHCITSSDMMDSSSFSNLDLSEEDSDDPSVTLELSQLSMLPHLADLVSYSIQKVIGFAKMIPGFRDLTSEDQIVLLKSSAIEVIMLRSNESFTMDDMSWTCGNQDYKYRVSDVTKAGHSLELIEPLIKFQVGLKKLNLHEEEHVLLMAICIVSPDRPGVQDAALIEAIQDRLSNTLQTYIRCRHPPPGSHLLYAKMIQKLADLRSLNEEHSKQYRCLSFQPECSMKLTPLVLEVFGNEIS

Take `CC(=O)O[C@]1(C(C)=O)CC[C@H]2[C@@H]3C[C@H](C)C4=CC(=O)CC[C@]4(C)[C@H]3CC[C@@]21C`: the Potency entry in [1], in assay [2], in assay [3], in assay [4], in assay [5] and in assay [6] was “inactive” throughout. Further, the Potency result in assay [7], in assay [8] and in [9] was “inactive” in each case.
Consider `NC(N)=Nc1nc(CSCC/C(N)=N/S(N)(=O)=O)cs1`, for which the Potency entry in assay [1], in [2], in assay [3], in assay [4], in assay [5] and in assay [6] was “inactive” each time. For the same compound, the Potency result in assay [7], in [10], in assay [8] and in [9] was “inactive” in each case.
In the case of `O=C(O)c1cn(-c2ccc(F)cc2)c2cc(N3CCNCC3)c(F)cc2c1=O`, the Potency result in [1], in assay [2], in [3], in assay [5], in assay [7] and in assay [9] was “inactive” in each case.
As to `C=CS(=O)(=O)O`, the Potency result in [1], in assay [2], in assay [3], in assay [5], in assay [6] and in [7] was “inactive” in each case. Besides, the Potency entry in assay [10] and in assay [9] was “inactive” each time.
Consider `C=CC(=O)OCCCCCCCC`, for which the Potency result in assay [1], in [2], in assay [3], in assay [5], in [7] and in assay [10] was “inactive” each time. In assay [9], the Potency result was “inactive”.
In the case of `c1cnc2cc3c(cc2n1)C1CNCC3C1`, the Potency entry in assay [1], in assay [2], in assay [3], in assay [4], in [6] and in assay [7] was “inactive” each time. Further, the Potency result in assay [10], in [8] and in [9] was “inactive” throughout.
On to `OCCN1CCNCC1`, for which the Potency entry in [1], in assay [2], in assay [3], in assay [4], in assay [5] and in assay [6] was “inactive” throughout. For the same compound, the Potency entry in assay [7], in assay [10] and in [9] was “inactive” throughout.
Turning to `CCCOC(=O)c1cc(O)c(O)c(O)c1`, the Potency entry in assay [1], in assay [2], in assay [3], in [5], in assay [6] and in assay [7] was “inactive” in each case. Further, the Potency entry in assay [10], in [8] and in [9] was “inactive” throughout.
With `CCc1cc(C(C)(C)C)c(O)c(C(C)(C)C)c1`, the Potency result in assay [1], in assay [2], in assay [3], in assay [4], in assay [6] and in assay [7] was “inactive” each time. Further, the Potency result in assay [10] and in [9] was “inactive” throughout.
As to `OCC(CO)N[C@H]1C[C@](O)(CO)[C@@H](O)[C@H](O)[C@H]1O`, the Potency result in assay [1], in [2], in assay [3], in assay [4], in [6] and in assay [7] was “inactive” throughout. Also, the Potency result in [10] and in [9] was “inactive” throughout.
`CCn1c2ccccc2c2cc(N)ccc21`: the Potency result in [1], in [2], in assay [3], in assay [5], in assay [7] and in assay [9] was “inactive” throughout.
Regarding `O=C(O)c1cc(Cl)cc(Cl)c1`, the Potency result in assay [1], in [2], in assay [3], in [5], in assay [7] and in assay [9] was “inactive” each time.
As to `CN1C(=O)c2ccc([N+](=O)[O-])cc2C1=O`, the Potency entry in [1], in assay [2], in [3], in assay [4], in [5] and in [6] was “inactive” each time. Also, the Potency result in [7], in assay [10] and in [9] was “inactive” throughout.
In the case of `Oc1ccc(Cl)cc1Cc1cc(Cl)ccc1O`, the Potency entry in [1], in assay [6], in assay [7] and in [10] was “inactive” throughout. Further, the Potency in assay [2] was 25 µM (active); in [3] it was 55.9 µM (active) and inactive; in assay [9], 11.2 µM (active) and 38.9 µM (active).
In the case of `C#CC(C)(CC)OC(=O)c1ccccc1C(=O)O` (stereo unspecified), the Potency entry in assay [1], in [2], in assay [3], in assay [5], in [7] and in assay [10] was “inactive” each time. For the same compound, in assay [9], the Potency entry was “inactive”.
In the case of `COc1ccc(COC(C)=O)cc1`, the Potency result in [1], in assay [2], in [3], in [4], in assay [5] and in assay [6] was “inactive” throughout. Moreover, the Potency entry in assay [7], in assay [10], in assay [8] and in assay [9] was “inactive” each time.
`COC(=O)/C=C/c1ccccc1`: the Potency entry in assay [1], in assay [2], in assay [3], in assay [5], in assay [7] and in assay [10] was “inactive” in each case. The Potency entry in assay [8] and in assay [9] was “inactive” each time.
For `Cc1scc2c1N(C(=O)CN1CCN(C)CC1)c1ccccc1NC2=O`, the Potency entry in [1], in assay [2], in [3], in assay [4], in assay [5] and in [6] was “inactive” throughout. Besides, the Potency entry in assay [7], in assay [10], in assay [8] and in assay [9] was “inactive” each time.
Turning to `Cc1cccc(O)c1C`, the Potency entry in [1], in [2], in assay [3], in [4], in assay [6] and in [7] was “inactive” in each case. Further, the Potency entry in assay [10], in assay [8] and in [9] was “inactive” in each case.
As to `O=C1Nc2ccccc2C1(c1ccc(O)cc1)c1ccc(O)cc1`, the Potency entry in assay [1], in assay [2], in assay [3], in [5], in assay [7] and in assay [10] was “inactive” throughout. Moreover, in [9], the Potency result was “inactive”.
On to `CC(C)CCOC(=O)c1ccc(N(C)C)cc1`, for which the Potency result in [1], in [2], in [3], in assay [5], in assay [7] and in [10] was “inactive” in each case. Besides, the Potency entry in [8] and in assay [9] was “inactive” throughout.
In the case of `C1COC(NC(C2CC2)C2CC2)=N1`, the Potency entry in [1], in assay [2], in [3], in assay [5], in assay [7] and in assay [9] was “inactive” throughout.
